High-throughput results from PubChem BioAssay.
D2 antagonist = HTS Assay for Allosteric Antagonists of the Human D2 Dopamine Receptor: Primary Screen for Antagonists. D(2) dopamine receptor (Homo sapiens), P14416. HEK293 TREx D2 cells, calcium flux, dopamine EC80. inhibition, % at 10 µM. 340,000 tested, 2% active. AID 485344, 2010; in the data active = inhibition above about 30%; inactive = below that, where a call was filed
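Dopamine at EC80 is the agonist stimulus; test compounds precede it by 180 s. Calcium flux read kinetically in a force-coupled, inducible HEK293 T-REx D2 cell line.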
D2 ag-1 = HTS Assay for Allosteric Agonists of the Human D2 Dopamine Receptor: Primary Screen for Agonists; HEK293 T-REx D2 cells, calcium flux agonist mode; activation, % at 2 µM; 340,000 tested, 0.53% active; D(2) dopamine receptor (Homo sapiens), P14416;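 active = activation over 3 SD above normal in the single-dose calcium agonist read, cut at about 30% in these data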
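Agonism scored from kinetic calcium signal (1 read/sec, 180 s) following compound pin transfer, after a 10 s baseline. Cells: HEK293 Trex line expressing inducible D2 receptor coupled to calcium, dye-loaded after overnight culture at 30 C.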
D2 ag-2 = Beta-Arrestin HTS for Positive Allosteric Modulators of the Human D2 Dopamine Receptor: Agonists; 360,000 tested, 0.084% active; DiscoveRx PathHunter D2 beta-arrestin, luminescence, 90 min; 100% = 57 uM dopamine signal; activation, % (concentration not given with the values); D(2) dopamine receptor (Homo sapiens), P14416; in the data active = activation above about 40%; inconclusive = between about 15% and that limit
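Agonist mode: compounds alone added to overnight-plated D2 PathHunter cells for 90 min at 37 C, with 57 uM final dopamine (EC100) defining full response. Beta-arrestin recruitment detected by chemiluminescent reagent, read after 1 h at ambient temperature.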
D2 PAM-1 = HTS Assay for Positive Allosteric Modulators of the Human D2 Dopamine Receptor: Primary Screen for Potentiators; D(2) dopamine receptor (Homo sapiens), P14416; HEK293 T-REx D2, calcium flux, EC20 dopamine potentiation; potentiation, % at 10 µM; 340,000 tested, 0.34% active;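 active = potentiation over 3 SD above the plate norm, cut at about 30% in these data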
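Calcium flux readout, no-wash dye, 1 read/s. Inducible HEK293 Trex D2 line, overnight 30 C. Compound alone 180 s (agonist flags), then EC20 dopamine, another 180 s to score potentiation.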
D2 PAM-2 = Beta-Arrestin HTS for Positive Allosteric Modulators of the Human D2 Dopamine Receptor: Potentiators | D(2) dopamine receptor (Homo sapiens), P14416 | DiscoveRx D2 beta-arrestin cells, luminescence, 90 min; 100% = 57 uM dopamine signal | potentiation, % (test concentration not listed) | 360,000 tested, 0.23% active | AID 624464, 2012; in the data active = potentiation above about 50%; inconclusive = mostly about 30% to 49%
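D2 cells co-treated with compound plus 50 nM dopamine (EC20) for 90 min at 37 deg C to detect potentiation. Beta-arrestin recruitment was read as enzyme-fragment luminescence after 1 h at ambient temperature. Full response was set by 57 uM dopamine.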
D3 arrestin ag = qHTS of D3 Dopamine Receptor Agonist: D3 Dopamine Receptor B-arrestin Agonist Confirmatory Assay; shares compounds with D2 ag-1; DiscoveRx D3 beta-arrestin cells, luminescence, 90 min; Potency, µM (highest dose often 76.9 µM), most hits filed as activators; 2,300 tested, 4% active; AID 720506, 2013; also: nearly all actives have a fitted effect of over 70% in size
Target sequence (P35462 whole entry, looked up): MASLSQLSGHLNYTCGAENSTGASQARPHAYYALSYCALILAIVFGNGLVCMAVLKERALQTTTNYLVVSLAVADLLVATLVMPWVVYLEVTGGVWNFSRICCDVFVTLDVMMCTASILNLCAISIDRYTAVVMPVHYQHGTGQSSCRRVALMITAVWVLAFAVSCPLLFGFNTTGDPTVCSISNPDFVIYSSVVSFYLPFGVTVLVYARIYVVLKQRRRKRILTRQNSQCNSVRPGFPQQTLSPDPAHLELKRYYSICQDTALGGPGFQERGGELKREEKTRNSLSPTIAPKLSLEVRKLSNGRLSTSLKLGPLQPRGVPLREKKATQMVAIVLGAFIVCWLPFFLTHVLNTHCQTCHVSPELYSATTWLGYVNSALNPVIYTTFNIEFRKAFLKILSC
D2 ag-3 = qHTS of D3 Dopamine Receptor Agonist: D2 Dopamine Receptor B-arrestin Agonist Counterscreen. shares compounds with D2 ag-1. DiscoveRx PathHunter D2 beta-arrestin, luminescence, 90 min; response scale: percent relative to full dopamine signal. Potency, µM (series often up to 76.9 µM), actives largely listed as activators. 2,300 tested, 5.9% active. AID 720507, 2013; also: nearly all actives have a fitted effect of over 70% in size
Numbers stand for hits; – = inactive; ? = inconclusive; · = not tested or not shown; ! = a repeat was not active. Rows were chosen to be rich in hits. Some 2.4% of all compounds tested hit in one or more screens of this group. Unless noted, calls follow the shape of the dose curve; as a rule, active = well fitted activation curve with a large enough effect; inconclusive = small, poorly fitted or top-dose-only effect; inactive = flat fitted curve, though single readings scatter.

SMILES | D2 antagonist | D2 ag-1 | D2 ag-2 | D2 PAM-1 | D2 PAM-2 | D3 arrestin ag | D2 ag-3
c1cnc(N2CCN(Cc3ccc4c(c3)OCO4)CC2)nc1 | 89 | 80 | 41! | – | 62! | ? | 0.05µM
CCc1nn2c(=O)cc(COC(=O)c3cccc(NC(=O)c4cccs4)c3)nc2s1 | · | – | · | – | · | · | ·
CCCn1c(N)c(C(c2ccc(OC)cc2)N2CCN(c3ccccc3)CC2)c(=O)[nH]c1=O (stereo not given) | – | 42.8 | – | – | – | – | –
c1ccc2c(C3CCO3)cccc2c1 (stereo not given) | · | · | – | · | – | – | –
COc1ccc(C(=O)/C=C/Nc2ccc([N+](=O)[O-])cc2C)c(OC)c1 | – | – | – | – | – | · | ·
O=C(CN1CCN(c2ccccc2)CC1)Nc1ccc(-n2cnnn2)cc1 | 51 | 69 | – | – | – | ? | ?
Cc1ccc(CN2CCC(C(=O)c3ccc(F)cc3)CC2)cc1 | · | · | – | · | – | · | ·
Cc1cc(C)c(NC(=O)CN2CCN(c3ccccn3)CC2)c(C)c1 | – | – | – | – | – | – | –
Cc1ccc(C(=O)/C=C/Nc2ccc(S(=O)(=O)Nc3cc(C)nc(C)n3)cc2)cc1 | – | – | – | – | – | – | –
COC(=O)c1ccccc1NC(=O)C1CCCN(c2nnc(C)c3c(C)n(-c4ccccc4)nc23)C1 (stereo not given) | · | – | · | – | · | · | ·
COc1cc(OC)cc(-c2c(-c3cccs3)c3cc(-c4ccc(N(C)C)nc4)ccc3n2C)c1 | – | – | – | – | – | – | –
COc1cc(/C=C/C(=O)OCC(=O)Nc2ccc(C)cc2[N+](=O)[O-])ccc1O | – | – | – | – | – | · | ·
CC1=C(/C=C/C(C)=C/C=C/C(C)=C\C(=O)O)C(C)(C)CCC1 | · | · | – | · | – | · | ·
CCC(C(=O)N1CCN(c2ccccc2)CC1)n1nc(C)c2sc3ccccc3c2c1=O (stereo not given) | · | – | · | – | · | · | ·
CCOc1ccccc1C(=O)NCC(=O)NNC(=O)CN(C)S(=O)(=O)c1ccc(Cl)cc1 | · | · | ? | · | – | ? | ?
COc1ccc2oc(=O)c(C(=O)N3c4ccccc4CC3C)cc2c1 (stereo not given) | · | · | – | · | – | – | –
CCOc1ccc(NC(=O)CC2C(=O)NCCN2C(=O)Nc2ccccc2)cc1 (stereo not given) | – | – | – | – | – | – | –
CC(=O)N1CCc2cc(C(=O)CN3CCN(c4ccccn4)CC3)ccc21 | 93.4 | 86.8 | ? | – | – | 1.58µM | 1.12µM
CCOC(=O)N1CCN(Cc2ccc3c(c2)OCO3)CC1 | 81 | 86 | 53 | – | ? | – | 5µM
CCOc1ccc(N(CC(=O)NCc2ccc(OC)cc2)S(=O)(=O)c2c(C)[nH]c(=O)[nH]c2=O)cc1 | · | – | – | – | – | · | ·
O=C(CCN1CCN(c2ccccc2)CC1)N/N=C/c1ccccc1O | 91.3 | 79.2 | – | – | – | – | ?
